{
  "source": "ChEMBL document CHEMBL4513146",
  "about": "“CO-ADD screening of Karazin Kharkiv National University (Ukraine) compounds”",
  "note": "Entries with a potency or affinity are not part of this list.",
  "data": [
    {"test_system": "Klebsiella pneumoniae", "conditions": "Concentration 32 ug.mL-1;; ASSAY_TEST Inhibition of Bacterial Growth; detection method Absorption (OD600); MEDIA CAMHB; plate type 384well; NBS; CORNING #3640; time 18 hr", "units": {"Inhibition": "%"}, "values": [
      {"smiles": "CCCCn1c(=O)c2sccc2n2c(=O)n(CC(=O)c3cccc(OC)c3)nc12", "Inhibition": 13.89},
      {"smiles": "CCCc1nnc2c(=O)n(CC(=O)N3CCCc4ccccc43)c3ccccc3n12", "Inhibition": 7.45},
      {"smiles": "CCc1nnc2c(S(=O)(=O)N(Cc3ccc(F)cc3)c3ccc(Cl)cc3)cccn12", "Inhibition": 7.23},
      {"smiles": "COc1ccc(NC(=O)c2ccc3nn(CC(=O)Nc4cccc(SC)c4)c(=O)n3c2)cc1", "Inhibition": -1.25},
      {"smiles": "COc1ccc(-c2cc3c4nnc(SCC(=O)Nc5ccccc5F)n4ccn3n2)cc1", "Inhibition": 6.81},
      {"smiles": "Cc1cc(Br)ccc1NC(=O)Cn1nc2c(SC3CCCCC3)nccn2c1=O", "Inhibition": 10.86},
      {"smiles": "Cc1cc(C)cc(NC(=O)Cn2nc3ccc(SC(C)(C)C)nn3c2=O)c1", "Inhibition": 7.43},
      {"smiles": "CCc1cccc(NC(=O)Cn2c(=O)c3nnc(C(C)C)n3c3ccccc32)c1", "Inhibition": 9.33},
      {"smiles": "CC(C)c1ccc(NC(=O)Cn2nc3ccc(SCc4ccc(Cl)cc4)nn3c2=O)cc1", "Inhibition": 6.44},
      {"smiles": "Cc1cccc(CN(c2cccc(F)c2)S(=O)(=O)c2ccc3nncn3c2)c1", "Inhibition": 14.36},
      {"smiles": "Cc1ccc(Nc2cc(C)n3c(=O)n(CCOc4ccc(F)cc4)nc3n2)cc1", "Inhibition": 19.26},
      {"smiles": "COc1ccc(NC(=O)Cn2nc3c(N4CCCC4)nccn3c2=O)cc1", "Inhibition": 6.93},
      {"smiles": "Cc1cc(C)c(NC(=O)CSc2nnc3ccc(C(=O)Nc4cccc(F)c4)cn23)c(C)c1", "Inhibition": 4.12},
      {"smiles": "COc1cccc(C(=O)Cn2nc3n(CCC(C)C)c(=O)c4sccc4n3c2=O)c1", "Inhibition": -2.35},
      {"smiles": "CCc1ccccc1NC(=O)Cn1nc2c(Sc3ccc(C)cc3C)nccn2c1=O", "Inhibition": 5.69},
      {"smiles": "Cc1ccc(-n2ccn3c(SCC(=O)c4c[nH]c5ccccc45)nnc3c2=O)cc1C", "Inhibition": 9.4},
      {"smiles": "CCOc1ccc(N(Cc2ccccc2)S(=O)(=O)c2ccc3nncn3c2)cc1", "Inhibition": 6.93},
      {"smiles": "Cc1ccc(-c2cc3c4nnc(CCC(=O)N5CCN(c6ccccn6)CC5)n4ccn3n2)cc1C", "Inhibition": 7.34},
      {"smiles": "O=C(CSc1nnc2c3cc(-c4ccc(F)cc4)nn3ccn12)Nc1ccccc1C(F)(F)F", "Inhibition": -6.96},
      {"smiles": "O=c1n(Cc2ccc(Cl)cc2)nc2ccc(-c3ccccc3)nn12", "Inhibition": 18.04},
      {"smiles": "COc1ccc(-c2cc3c4nnc(SCC(=O)Nc5ccc(C)c(F)c5)n4ccn3n2)cc1", "Inhibition": 1.13},
      {"smiles": "Cc1cc(C)cc(NC(=O)Cn2nc3c4cc(-c5ccc(C)c(C)c5)nn4ccn3c2=O)c1", "Inhibition": 6.91},
      {"smiles": "O=C(Cn1nc2c3cc(-c4ccc(Cl)cc4)nn3ccn2c1=O)Nc1ccc(F)cc1", "Inhibition": 10.41},
      {"smiles": "N#Cc1cccc(Cn2nc3ccc(S(=O)(=O)N4CCCCCC4)cn3c2=O)c1", "Inhibition": 8.88},
      {"smiles": "O=c1n(Cc2nc(-c3ccc4c(c3)OCO4)no2)nc2ccc(-c3ccccc3)nn12", "Inhibition": -1.48}
    ]},
    {"test_system": "Candida albicans", "conditions": "Concentration 32 ug.mL-1; ASSAY_TEST Inhibition of Fungal Growth; detection method Absorption (OD530)", "units": {"Inhibition": "%"}, "values": [
      {"smiles": "Cc1ccc(NC(=O)Cn2nc3c(Oc4ccccc4C)nccn3c2=O)cc1F", "Inhibition": -0.61},
      {"smiles": "COc1ccc(NC(=O)Cn2nc3c(Sc4ccccc4)nccn3c2=O)c(OC)c1", "Inhibition": 2.27},
      {"smiles": "Cc1cccc(NC(=O)Cn2nc3ccc(-c4ccc(C)c(C)c4)nn3c2=O)c1", "Inhibition": -1.03},
      {"smiles": "CCOC(=O)c1ccc(NC(=O)Cn2nc3ccc(Sc4ccccc4)nn3c2=O)cc1", "Inhibition": 4.06},
      {"smiles": "NC(=O)CSc1nnc2c(=O)n(-c3ccccc3)ccn12", "Inhibition": 2.06},
      {"smiles": "O=C(Cn1nc2c(=O)n(-c3ccc(Br)cc3)ccn2c1=O)Nc1ccc(F)cc1F", "Inhibition": 0.41},
      {"smiles": "CSc1cccc(NC(=O)Cn2c(=O)c3nnc(C)n3c3ccccc32)c1", "Inhibition": 4.76},
      {"smiles": "Cc1cc(C)cc(Nc2nc(C)cc3nn(CC(=O)Nc4ccccc4)c(=O)n23)c1", "Inhibition": 4.6},
      {"smiles": "COc1cccc(-n2ccn3c(SCC(=O)Nc4ccccc4Cl)nnc3c2=O)c1", "Inhibition": 1.92},
      {"smiles": "Cc1ccc(-c2ccc3nn(Cc4nc(-c5ccc(Cl)cc5)no4)c(=O)n3n2)cc1C", "Inhibition": 1.35},
      {"smiles": "Cc1ccc(NC(=O)Cn2nc3c(SCc4ccc(Cl)cc4)nccn3c2=O)cc1F", "Inhibition": 3.39},
      {"smiles": "COc1ccc(NC(=O)C(C)Sc2nnc3c(=O)n(-c4ccc(C)c(C)c4)ccn23)cc1", "note": "(stereo not given)", "Inhibition": -1.2},
      {"smiles": "O=C(Cn1nc2c(N3CCSCC3)nc3ccccc3n2c1=O)Nc1ccc(Br)cc1", "Inhibition": 11.24},
      {"smiles": "COc1ccc(NC(=O)Cn2nc3c(Oc4ccccc4)nccn3c2=O)cc1OC", "Inhibition": 1.92},
      {"smiles": "CSc1cccc(NC(=O)Cn2nc3c(N4CCCC4)nccn3c2=O)c1", "Inhibition": 3.86},
      {"smiles": "CCCCn1c(=O)c2sccc2n2c(=O)n(CC(=O)c3cccc(OC)c3)nc12", "Inhibition": 1.56},
      {"smiles": "CCCc1nnc2c(=O)n(CC(=O)N3CCCc4ccccc43)c3ccccc3n12", "Inhibition": 0.04},
      {"smiles": "CCc1nnc2c(S(=O)(=O)N(Cc3ccc(F)cc3)c3ccc(Cl)cc3)cccn12", "Inhibition": 3.47},
      {"smiles": "COc1ccc(NC(=O)c2ccc3nn(CC(=O)Nc4cccc(SC)c4)c(=O)n3c2)cc1", "Inhibition": 7.63},
      {"smiles": "COc1ccc(-c2cc3c4nnc(SCC(=O)Nc5ccccc5F)n4ccn3n2)cc1", "Inhibition": -0.08},
      {"smiles": "Cc1cc(Br)ccc1NC(=O)Cn1nc2c(SC3CCCCC3)nccn2c1=O", "Inhibition": 1.51},
      {"smiles": "Cc1cc(C)cc(NC(=O)Cn2nc3ccc(SC(C)(C)C)nn3c2=O)c1", "Inhibition": 7},
      {"smiles": "CCc1cccc(NC(=O)Cn2c(=O)c3nnc(C(C)C)n3c3ccccc32)c1", "Inhibition": 1.02},
      {"smiles": "CC(C)c1ccc(NC(=O)Cn2nc3ccc(SCc4ccc(Cl)cc4)nn3c2=O)cc1", "Inhibition": 14.48},
      {"smiles": "Cc1cccc(CN(c2cccc(F)c2)S(=O)(=O)c2ccc3nncn3c2)c1", "Inhibition": 3.33},
      {"smiles": "Cc1ccc(Nc2cc(C)n3c(=O)n(CCOc4ccc(F)cc4)nc3n2)cc1", "Inhibition": 2.38},
      {"smiles": "COc1ccc(NC(=O)Cn2nc3c(N4CCCC4)nccn3c2=O)cc1", "Inhibition": 1.38},
      {"smiles": "Cc1cc(C)c(NC(=O)CSc2nnc3ccc(C(=O)Nc4cccc(F)c4)cn23)c(C)c1", "Inhibition": 1.89},
      {"smiles": "COc1cccc(C(=O)Cn2nc3n(CCC(C)C)c(=O)c4sccc4n3c2=O)c1", "Inhibition": 8.83},
      {"smiles": "CCc1ccccc1NC(=O)Cn1nc2c(Sc3ccc(C)cc3C)nccn2c1=O", "Inhibition": 0.47},
      {"smiles": "Cc1ccc(-n2ccn3c(SCC(=O)c4c[nH]c5ccccc45)nnc3c2=O)cc1C", "Inhibition": 3.27},
      {"smiles": "CCOc1ccc(N(Cc2ccccc2)S(=O)(=O)c2ccc3nncn3c2)cc1", "Inhibition": 2.75},
      {"smiles": "Cc1ccc(-c2cc3c4nnc(CCC(=O)N5CCN(c6ccccn6)CC5)n4ccn3n2)cc1C", "Inhibition": 0.49},
      {"smiles": "O=C(CSc1nnc2c3cc(-c4ccc(F)cc4)nn3ccn12)Nc1ccccc1C(F)(F)F", "Inhibition": 5.14},
      {"smiles": "O=c1n(Cc2ccc(Cl)cc2)nc2ccc(-c3ccccc3)nn12", "Inhibition": 2.75},
      {"smiles": "COc1ccc(-c2cc3c4nnc(SCC(=O)Nc5ccc(C)c(F)c5)n4ccn3n2)cc1", "Inhibition": 19.06},
      {"smiles": "Cc1cc(C)cc(NC(=O)Cn2nc3c4cc(-c5ccc(C)c(C)c5)nn4ccn3c2=O)c1", "Inhibition": 7.8},
      {"smiles": "O=C(Cn1nc2c3cc(-c4ccc(Cl)cc4)nn3ccn2c1=O)Nc1ccc(F)cc1", "Inhibition": 1.82},
      {"smiles": "N#Cc1cccc(Cn2nc3ccc(S(=O)(=O)N4CCCCCC4)cn3c2=O)c1", "Inhibition": -0.26},
      {"smiles": "O=c1n(Cc2nc(-c3ccc4c(c3)OCO4)no2)nc2ccc(-c3ccccc3)nn12", "Inhibition": 6.34}
    ]}
  ]
}
